About 100 (0.27%) of roughly 37,000 compounds were called active. The sample holds actives, similar compounds and a random draw of the others, so the mix is not that of the screen. Cut-off read from the data, not from the text of the source: active = inhibition above about 85%; inconclusive = no clear call, values can overlap the other calls; inactive = below about 68%.
Assay: inhibitors of MITF, primary screen, MITF inhibitor project, cell-based, luminescence (AID 2240);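 note: human melanocyte line stably carrying TRPM1 promoter luciferase reporter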
Conditions: TRPM1 promoter luciferase, 24 h, active compounds read high, concentration not given here
In the case of `Cc1ccc(S(=O)(=O)N(C)C[C@@H]2Oc3ccc(NC(=O)Nc4ccc(F)cc4)cc3C(=O)N([C@H](C)CO)C[C@@H]2C)cc1`, the inhibition was -19.7% (inactive).
For `O=S(=O)(c1ccccc1)c1nc(-c2ccccc2F)oc1NCc1cccnc1`, the inhibition was -15.8% (inactive).
In the case of `C[C@@H]1CN([C@H](C)CO)C(=O)c2cc(NS(=O)(=O)c3cccs3)ccc2O[C@@H]1CN(C)Cc1ccc(C(F)(F)F)cc1`, the inhibition was -1.87% (inactive).
With `COc1ccc(-c2cnc3c(-c4ccsc4)cnn3c2)cc1` the inhibition was 26.7% (inactive).
With `CC(=O)Nc1ccc(NC(=O)CN(c2ccc(I)cc2)S(C)(=O)=O)cc1` the inhibition was -73.1% (inactive).
For `C=C1C[C@@]23CC[C@@H]4[C@](C)(CO)CCC[C@@]4(C)[C@@H]2CC[C@@H]1C3`, the inhibition was -32.7% (inactive).
In the case of `C[C@H]1CN([C@@H](C)CO)C(=O)c2cc(NS(C)(=O)=O)ccc2O[C@@H]1CN(C)S(=O)(=O)c1ccc(Cl)cc1`, the inhibition was -7.11% (inactive).
In the case of `CC1=C(C(=O)OCc2ccccc2)OC(N)=C(C#N)C1c1ccc(F)cc1` (stereo unspecified), the inhibition was -8.27% (inactive).
With `C/C=C(/C)C(=O)O[C@H]1CC(C)(C)C[C@H]2C3=CCC4[C@@]5(C)CC[C@H](O[C@@H]6O[C@H](C(=O)O)[C@@H](O[C@@H]7O[C@H](CO)[C@H](O)[C@H](O)[C@H]7O[C@@H]7O[C@H](CO)[C@@H](O)[C@H](O)[C@H]7O)[C@H](O)[C@H]6O[C@@H]6O[C@@H](C)[C@H](O)[C@@H](O)[C@H]6O)C(C)(C)C5CC[C@@]4(C)[C@]3(C)[C@@H](O)[C@@H](O)[C@@]12CO` (stereo partly specified) the inhibition was 93.6% (active).
In the case of `Cc1ccc(S(=O)(=O)N(C)C[C@H]2Oc3c(NS(=O)(=O)c4cccs4)cccc3C(=O)N([C@@H](C)CO)C[C@@H]2C)cc1`, the inhibition was 0.709% (inactive).
For `CN(c1ccc(C(=O)NCc2ccccn2)cc1)S(C)(=O)=O`, the inhibition was -16% (inactive).
In the case of `COc1ccc(NC(=O)Nc2ccc3c(c2)CC(=O)N([C@@H](C)CO)C[C@H](C)[C@@H](CN(C)CC2CCCCC2)O3)cc1`, the inhibition was -0.386% (inactive).
With `COc1cc(S(=O)(=O)NCCN2CCOCC2)ccc1Br` the inhibition was 1.46% (inactive).
With `C[C@H]1CN([C@@H](C)CO)C(=O)Cc2cc(NC(=O)Cc3ccccc3)ccc2O[C@@H]1CN(C)S(=O)(=O)c1ccc(Cl)cc1` the inhibition was 12.5% (inactive).
For `C[C@H]1CN([C@@H](C)CO)C(=O)Cc2cc(NC(=O)NC3CCCCC3)ccc2O[C@@H]1CN(C)Cc1ccc(Oc2ccccc2)cc1`, the inhibition was 33.3% (inactive).
With `COc1ccc(NC(=O)CSC2CC(=O)N(c3ccc(F)cc3)C2=O)cc1` (stereo unspecified) the inhibition was -4.35% (inactive).
In the case of `C[C@H](CO)N1C[C@H](C)[C@H](CN(C)C(=O)Nc2cccc3ccccc23)Oc2ccc(NS(C)(=O)=O)cc2C1=O`, the inhibition was 4.6% (inactive).
For `CNC[C@@H]1Oc2c(NC(=O)Nc3ccc(OC)cc3)cccc2C(=O)N([C@@H](C)CO)C[C@@H]1C`, the inhibition was -2.63% (inactive).
For `CC(C)(C)c1ccc(S(=O)(=O)NCC(=O)Nc2ccc(F)cc2)cc1`, the inhibition was 1.01% (inactive).
With `C[C@H]1CN([C@@H](C)CO)C(=O)c2cc(N(C)C)ccc2O[C@@H]1CN(C)Cc1ccccc1` the inhibition was -14.1% (inactive).
With `C[C@H]1CN([C@@H](C)CO)C(=O)Cc2cc(NC(=O)Nc3ccccc3)ccc2O[C@H]1CN(C)S(=O)(=O)c1cn(C)cn1` the inhibition was -4.73% (inactive).
With `COc1cc(CO)cc(Cl)c1OCc1cccc([N+](=O)[O-])c1` the inhibition was -30.9% (inactive).
With `COc1ccc(CCNc2nc(-c3cccc(NC(C)=O)c3)cs2)cc1OC` the inhibition was 15.8% (inactive).
In the case of `CN(C)c1ccc(NC(=O)CN(C)S(=O)(=O)c2ccc(Br)cc2)cc1`, the inhibition was -8.87% (inactive).
In the case of `Cc1cc(C)c(NC(=O)CSc2nnc(-c3ccccc3)n2-c2ccc(F)cc2)c(C)c1`, the inhibition was 15.6% (inactive).
For `C/C=C(/C)C(=O)O[C@H]1CC(C)(C)C[C@H]2C3=CCC4[C@@]5(C)CC[C@H](O[C@@H]6O[C@H](C(=O)O)[C@@H](O[C@@H]7O[C@H](CO)[C@H](O)[C@H](O)[C@H]7O[C@@H]7O[C@H](CO)[C@@H](O)[C@H](O)[C@H]7O)[C@H](O)[C@H]6O[C@@H]6O[C@@H](C)[C@H](O)[C@@H](O)[C@H]6O)C(C)(C)C5CC[C@@]4(C)[C@]3(C)[C@@H](OC(C)=O)[C@@H](O)[C@@]12COC(C)=O` (stereo partly specified), the inhibition was 50.5% (inactive).
In the case of `C/C=C(\C)C(=O)OC(/C=C/C(O)C(C)O)C1C=CC(=O)O1` (stereo unspecified), the inhibition was -20% (inactive).
For `CN(CC(=O)Nc1ccc(F)cc1)S(=O)(=O)c1ccccc1`, the inhibition was -37.2% (inactive).
With `COc1ccc(NC(=O)Nc2cccc3c2O[C@@H](CN(C)S(=O)(=O)c2cn(C)cn2)[C@H](C)CN([C@@H](C)CO)C3=O)cc1` the inhibition was -11.4% (inactive).
In the case of `Cc1ccc(S(=O)(=O)Nc2ccc3c(c2)C(=O)N([C@H](C)CO)C[C@@H](C)[C@H](CN(C)Cc2ccccc2)O3)cc1`, the inhibition was -3.79% (inactive).
With `C[C@@H]1CN([C@H](C)CO)C(=O)Cc2cc(NC(=O)CCCN(C)C)ccc2O[C@H]1CN(C)S(=O)(=O)c1cccs1` the inhibition was -32% (inactive).
For `Cc1cc([N+](=O)[O-])nn1CC(=O)NC(C)C`, the inhibition was 8.94% (inactive).
With `CCCC1CCC(c2ccc(OC(=O)c3ccco3)cc2)CC1` (stereo unspecified) the inhibition was -3.57% (inactive).
For `Cc1ccc(C23CC4CC(CC(CN)(C4)C2)C3)cc1C`, the inhibition was 94.1% (active).
With `Cc1ccc(-c2nnc(Nc3ccc(C(=O)N(C)C)cc3)c3ccccc23)cc1S(N)(=O)=O` the inhibition was -20.2% (inactive).
For `Cc1cccc(NC(=O)CSc2nc3c(cc2C#N)CCCCC3)c1`, the inhibition was 0.0416% (inactive).
With `O=[N+]([O-])c1ccccc1-c1ccc(CN2CCN3CCCC3C2C2CCCCC2)o1` (stereo unspecified) the inhibition was -7.52% (inactive).
For `COc1ccc(S(=O)(=O)Nc2cccc3c2O[C@H](CN(C)C(=O)Nc2cccc4ccccc24)[C@H](C)CN([C@@H](C)CO)C3=O)cc1`, the inhibition was 4.99% (inactive).
For `C[C@@H]1CN([C@@H](C)CO)C(=O)Cc2cc(NC(=O)Cc3ccccc3)ccc2O[C@@H]1CN(C)Cc1ccc(Oc2ccccc2)cc1`, the inhibition was 41.7% (inactive).
In the case of `C[C@@H]1CN([C@@H](C)CO)C(=O)c2cc(NC(=O)Nc3ccc(C(F)(F)F)cc3)ccc2O[C@@H]1CN(C)Cc1ccncc1`, the inhibition was 0.516% (inactive).
For `C[C@@H]1CN([C@@H](C)CO)C(=O)c2cc(NC(=O)Nc3ccccc3)ccc2O[C@H]1CN(C)C(=O)Nc1ccc(F)cc1`, the inhibition was 3.76% (inactive).
For `Cc1ccc(S(=O)(=O)Nc2cccc3c2O[C@H](CN(C)S(=O)(=O)c2cn(C)cn2)[C@H](C)CN([C@H](C)CO)C3=O)cc1`, the inhibition was 0.736% (inactive).
In the case of `COc1ccc(S(=O)(=O)Nc2ccc3c(c2)C(=O)N([C@@H](C)CO)C[C@@H](C)[C@@H](CN(C)S(C)(=O)=O)O3)cc1`, the inhibition was 2.87% (inactive).
In the case of `CCCN(C)C[C@H]1OCCCC[C@@H](C)Oc2ccc(N(C)C)cc2C(=O)N([C@H](C)CO)C[C@@H]1C`, the inhibition was 43.3% (inactive).
With `CC(C)NC(=O)Nc1ccc2c(c1)C(=O)N([C@H](C)CO)C[C@H](C)[C@@H](CN(C)CC1CCCCC1)OCCCC[C@@H](C)O2` the inhibition was 0.663% (inactive).
In the case of `CC1(C)Cc2c(sc3ncn4nc(COc5ccc(Cl)cc5)nc4c23)C(C)(C)N1`, the inhibition was 6.06% (inactive).
In the case of `C[C@@H]1CN([C@@H](C)CO)C(=O)c2cc(NC(=O)CCN3CCOCC3)ccc2O[C@@H]1CN(C)S(=O)(=O)c1ccccc1`, the inhibition was -5.16% (inactive).
With `Cn1c(SCc2nc3ccccc3c(=O)[nH]2)nnc1-c1cc2ccccc2o1` the inhibition was 17.4% (inactive).
In the case of `C[C@H]1CN([C@@H](C)CO)C(=O)c2cc(NC(=O)Cn3cnnn3)ccc2O[C@@H]1CN(C)C(=O)Nc1ccccc1`, the inhibition was 5.69% (inactive).
With `O=C(CCn1nc(-c2ccccc2)c2ccccc2c1=O)Nc1cccc(Br)c1` the inhibition was 6.27% (inactive).
In the case of `O=C(CSc1nc2ccccc2s1)c1cc2ccccc2oc1=O`, the inhibition was -18% (inactive).
For `CCCCn1c(O)c(C#N)c(C)cc1=O`, the inhibition was -16.6% (inactive).
With `C[C@@H]1CN([C@@H](C)CO)C(=O)c2cc(NS(=O)(=O)c3ccc(F)cc3)ccc2O[C@@H]1CN(C)C(=O)NC1CCCCC1` the inhibition was 1.15% (inactive).
In the case of `C[C@@H]1CN([C@H](C)CO)C(=O)c2cc(NS(=O)(=O)c3cn(C)cn3)ccc2O[C@H]1CN(C)S(=O)(=O)c1ccc(Cl)cc1`, the inhibition was -0.174% (inactive).
For `COc1ccc(CN(C)C[C@@H]2Oc3ccc(NC(=O)Nc4ccc(OC)cc4)cc3C(=O)N([C@H](C)CO)C[C@H]2C)cc1`, the inhibition was -5.96% (inactive).
With `C[C@@H]1CN([C@H](C)CO)C(=O)Cc2cc(NC(=O)NC3CCCCC3)ccc2O[C@H]1CN(C)S(=O)(=O)c1ccc(Cl)cc1` the inhibition was -10.5% (inactive).
With `Oc1ccc(CN2CCCC2)c2cccnc12` the inhibition was 40.6% (inactive).
In the case of `COC(=O)c1c(C)c(=O)[nH]c2ccccc12`, the inhibition was 11.2% (inactive).
In the case of `O=C(OC1=CC(=O)c2cccc3cccc1c23)c1ccccc1`, the inhibition was 26.1% (inactive).
With `C[C@@H]1CN([C@H](C)CO)C(=O)c2cc(N(C)C)ccc2O[C@@H]1CN(C)S(=O)(=O)c1cn(C)cn1` the inhibition was 0.48% (inactive).
With `O=C(CSc1nc2c(c(C(F)(F)F)n1)CCCC2)N1c2ccccc2Sc2ccccc21` the inhibition was 11% (inactive).
For `COc1cc(NC(=S)NCCN2CCOCC2)c(OC)cc1Cl`, the inhibition was 17.1% (inactive).
With `C[C@H]1CN([C@@H](C)CO)C(=O)c2cccc(NC(=O)Nc3cccc4ccccc34)c2O[C@@H]1CN(C)C(=O)NC1CCCCC1` the inhibition was 0.565% (inactive).
In the case of `c1ccc(Cn2c3ccccc3c3nnc(SCc4ccc5nonc5c4)nc32)cc1`, the inhibition was 20.6% (inactive).
For `C[C@@H]1CN([C@H](C)CO)C(=O)c2cccc(N(C)C)c2O[C@H]1CN(C)S(=O)(=O)c1cn(C)cn1`, the inhibition was 8.04% (inactive).
For `Cc1cc(C)c2c(c1)CC(C)(C)c1[nH]c(-c3ccccc3)nc1-2`, the inhibition was 12.3% (inactive).

Source: PubChem BioAssay AID2240 (Broad Institute, 2010)
